Source: PubChem (National Center for Advancing Translational Sciences (NCATS))
Shown are actives, neighbours in structure and some others; about 19% of the full set was active somewhere.
HT1080 IDH1KD tx = qHTS for induction of synthetic lethality in tumor cells producing 2HG: qHTS for the HT-1080-IDH1KD cell line | HT-1080 IDH1 knockdown viability, ATP luminescence, 48 h | Potency, µM (doses to about 46.1 µM), hits mostly cytotoxic | 360,000 compounds, 2% hits | AID 686971, 2013
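HT-1080-IDH1KD cells (IDH1 knocked down), 750/well in RPMI with 5% FBS, treated with compound 48 h at 37 degrees C. Viability by CellTiter-Glo luminescence, normalised to DMSO and no-cell wells; concentration-response curves classed.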
HT1080NT lethal = qHTS for induction of synthetic lethality in tumor cells producing 2HG: qHTS for the HT-1080-NT fibrosarcoma cell line | HT-1080-NT fibrosarcoma viability, CellTiter-Glo ATP luminescence, 48 h | Potency, µM (doses to about 46.1 µM), usual class: cytotoxic | 360,000 compounds, 1.6% hits;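 further: NT is the 2HG producing partner of a matched IDH1 knockdown line; nearly all actives have a fitted effect of over 55% in size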
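Viability by CellTiter-Glo luminescence after 48 h compound exposure at 37C of HT-1080-NT cells (750/well, RPMI, 5% FBS). % activity scaled between DMSO wells and medium-only wells, then curve-fitted and categorized by curve class.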
TDP1 cell noCPT = qHTS for Inhibitors of human tyrosyl-DNA phosphodiesterase 1 (TDP1): qHTS in cells in absence of CPT. DT40 Tdp1-/- hTDP1 cells, no CPT, ATP luminescence, 48 h. Potency, µM (series often up to 46.2 µM), usual class: inhibitors. 420,000 compounds, 15% hits. AID 686978, 2013; further: nearly all actives have a fitted effect of over 55% in size
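No-CPT arm: Tdp1-/-;hTDP1 DT40 cells (400/well) plus compounds, incubated ≥48 hr at 37 °C. Readout CellTiter-Glo luminescence.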
DT40 TDP1 CPT = qHTS for Inhibitors of human tyrosyl-DNA phosphodiesterase 1 (TDP1): qHTS in cells in presence of CPT; chicken DT40 Tdp1-/-;hTDP1 cells + 20 nM CPT, ATP luminescence, 48 h; Potency, µM (titrated, usually from 46.2 µM), usual class: inhibitors; 420,000 compounds, 12% hits; AID 686979, 2013; further: nearly all actives have a fitted effect of over 55% in size
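Chicken DT40 Tdp1-/- cells complemented with human TDP1, 400 cells/well, exposed to compounds plus 20 nM camptothecin for at least 48 h at 37 C; viability read as ATP content by CellTiter-Glo luminescence.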
IL1B secr inh = qHTS for Inhibitors of Inflammasome Signaling: IL-1-beta AlphaLISA Primary Screen; activity change, % at 57.5 µM; THP-1 LPS/ATP IL-1B secretion, AlphaLISA, 16 h; active compounds read low; 360,000 compounds, 4.7% hits; AID 743279, 2014; in the data active means activity change below about -50%; inconclusive means mostly about -30% to -49%
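THP-1 cells pretreated 1 hr with compounds (up to 57.5 uM final), then stimulated with LPS (250 ng/mL final) plus ATP (1.25 mM final); secreted IL-1B measured by AlphaLISA after 16 hr, decreased signal indicating inhibition.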
A number is an active result; . = inactive; ? = inconclusive; / = not tested or not shown; [ ] = another dose, or the depositor's remark. Unless noted, the call rests on the fitted dose curve; in most records, active means well fitted curve in the direction sought with a large enough effect; inconclusive means small, poorly fitted or top-dose-only effect, or another doubt; inactive means no such curve, though single readings can be large; an effect the other way counts as inactive or inconclusive.

SMILES	HT1080 IDH1KD tx	HT1080NT lethal	TDP1 cell noCPT	DT40 TDP1 CPT	IL1B secr inh
Nc1cnn(-c2ccccc2)c(=O)c1Cl	.	.	.	.	.
CCCNc1oc(-c2cccc3ccccc23)nc1C#N	.	.	.	.	.
[O]=[Cd]	/	/	.	.	/
Cc1ccc(NC(=O)c2ccc(C)c(S(=O)(=O)N3CCCCC3)c2)nc1	.	.	?	.	.
COc1cc(C(=O)NC(=S)N2C[C@H]3C[C@H](C2)c2cccc(=O)n2C3)cc(OC)c1OC	.	.	.	.	.
Cc1ccc(Cl)cc1N1CCN(C(=O)C2CCN(Cc3nc(-c4ccc(Cl)cc4)oc3C)CC2)CC1	/	/	15µM	?	/
C=C[C@@H]1C[C@@]1(C)[C@@H](NP(=O)(c1ccccc1)c1ccccc1)c1ccccc1	.	.	15µM	?	.
COCCNC(=O)c1c(N)n(Cc2ccco2)c2nc3ccccc3nc12	?	.	?	?	.
CCOc1ccc(CN(CCc2ccc3c(c2)OCO3)Cc2cccc(Br)c2)cc1	/	/	?	2.1µM	/
CC(C)NC(C)C	/	/	.	.	/
Cc1ccc(-n2c(O)c(/C=C3/C(c4ccccc4)=Nc4ccccc43)c(=O)[nH]c2=O)cc1	?	7.31µM	7.31µM	5.8µM	-57.6
COc1cc(NCCCn2cnc(C(=O)Nc3ccc(C)c(C)c3)n2)cc(OC)c1OC	.	.	?	.	.
Cc1ccc(C(=O)CN2CCOCC2)cc1	/	/	.	.	/
CC(=O)O[C@H]1CC[C@@]2(C)C(=CC(=O)C3C2CC[C@@]2(C)C3C[C@H](OC(C)=O)[C@@H]2OC(C)=O)C1 (some centres not stated)	.	.	?	?	.
COC(=O)C1=C(c2ccc(OCc3ccccc3)cc2)C[C@@H]2CC[C@H]1N2C(=O)NCc1cccc(C(F)(F)F)c1	.	.	21µM	21µM	.
CCCCCC(=O)N[C@@H](c1ccccc1)[C@@H](O)C(=O)O[C@H]1C[C@@]2(O)[C@@H](OC(=O)c3ccccc3)C3[C@](C)(C(=O)[C@H](O)C(=C1C)C2(C)C)[C@@H](OC1OCC(O)C(O)C1O)C[C@H]1OC[C@@]31OC(C)=O (some centres not stated)	1.8µM	2.6µM	0.58µM	1.2µM	.
C=CCn1c(O)c(C(C)=NCc2cc(OC)cc(OC)c2)c(=O)[nH]c1=O	5.8µM	3.66µM	1.64µM	4.11µM	.
CCCCn1c(NS(=O)(=O)c2ccccc2)c(C(=O)OCC)c2nc3ccccc3nc21	.	?	20.6µM	?	.
O=C(CCC(=O)N1CC2C[C@@H](C1)Cn1c2cccc1=O)NCCc1ccccc1	.	.	.	.	.
Cc1ccc(OC(F)F)c(N2C(=O)C3C4CCC(O4)C3C2=O)c1 (configuration not stated)	.	.	.	.	.
C[C@]12C=CC(=O)C=C1CC[C@@H]1[C@@H]2CC[C@]2(C)OC(=O)CC[C@@H]12	/	/	.	.	/
Cc1oc2cc3oc(=O)c(CCC(=O)N4CCCCC4)c(C)c3cc2c1C	/	/	23µM	12µM	/
CN1CCN(c2ccccc2NC(=O)c2ccc(-c3ccc(Cl)c(Cl)c3)o2)CC1	.	.	?	18.4µM	-77.7
COP(=O)(OC)c1nc(-c2cccc3ccccc23)oc1N1CCOCC1	.	.	18.4µM	.	.
O=C1NC(=O)C2(CCCC2)C(=O)N1	.	.	.	.	.
SMILES	HT1080 IDH1KD tx	HT1080NT lethal	TDP1 cell noCPT	DT40 TDP1 CPT	IL1B secr inh
Cc1ccc2c(c1)c(=O)c1c3n2CCN(CC2CO2)C3CC1 (configuration not stated)	.	.	?	18.4µM	.
COc1cc2[nH]c(=O)n(CCCCCC(=O)N3CCN(c4cccc(C(F)(F)F)c4)CC3)c(=O)c2cc1OC	/	/	6.5µM	?	/
COc1ccc(NC2=NCCCS2)cc1OC	.	.	.	.	.
Nc1nc(F)nc2c1ncn2[C@@H]1O[C@H](CO)[C@@H](O)[C@H]1O	0.231µM	0.651µM	0.164µM	0.058µM	-74.2
CCCSc1ncc(Cl)c(C(=O)N(Cc2ccccc2)c2ccc(OC)cc2)n1	/	/	4.6µM	7.3µM	/
Cc1cc(OC(=O)c2ccco2)c2c3c(c(=O)oc2c1)CCC3	.	.	23.1µM	?	.
